Measured values published in PubChem BioAssay (EPA / NIEHS).
Records with an inconclusive call do not appear. Active and inactive are the calls of the source. How the source made its calls: active means hit-call score of the fitted dose curve at least 0.9, where 1 is the maximum; inconclusive means response in the unintended direction; inactive means score below 0.9.

Target: human Retinoic Acid Receptor beta (RARb), RARB (gene 5915) (UniProt P10826)
Experiment: ATG_RARb_TRANS: Attagene TRANS-FACTORIAL HepG2 Assay for human Retinoic Acid Receptor beta (AID 2283004)
Description: ATG_TRANS is a cell-based, multiplexed-readout assay that uses HepG2, a human liver cell line, with measurements taken at 24 hours after chemical dosing in a 24-well plate.ATG_RARb_TRANS is one of 30 assay component(s) measured or calculated from the ATG_TRANS assay. It is designed to make measurements of mRNA induction, a form of inducible reporter, as detected with fluorescence intensity signals by Reverse transcription polymerase chain reaction (RT-PCR) and Capillary electrophoresis technology.Data from the assay component ATG_RARb_TRANS was analyzed into 1 assay endpoint. This assay endpoint, ATG_RARb_TRANS, was analyzed in the positive analysis fitting direction relative to DMSO as the negative control and baseline of activity. Using a type of inducible reporter, measures of mRNA for gain-of-signal activity can be used to understand the reporter gene at the transcription factor-level as they relate to the gene RARB. Furthermore, this assay endpoint can be referred to as a primary readout, because this assay has produced multiple assay endpoints where this one serves a reporter gene function. To generalize the intended target to other relatable targets, this assay endpoint is annotated to the nuclear receptor intended target family, where the subfamily is non-steroidal.
Human liver HepG2 cells are transiently transfected with multiple reporter transcription units (MRTUs) in 6-well plates using FuGene 6 reagent (Roche; 3 ml FuGene/1 mg DNA). The MRTU constructs are regulated by a cis-regulating element (promoter). […] A major difference between the CIS and TRANS system is that in CIS activities of endogenous TFs are measured, whereas the TRANS assay evaluates changes in activities of exogenous, chimeric NR-Gal4 proteins. […] At the end of 24 hour incubation, total RNA was isolated using TriZol reagent (Invitrogen). The isolated RNA is then reverse-transcribed using oligo(dT) primer and Mo-MLV reverse transcriptase (Invitrogen) with DNAse I (Ambion) treatment for 30 min. The one-tenth of the produced cDNA was amplified by PCR using Taq DNA polymerase (Invitrogen) and two reporter sequence-specific primers. The PCR products were fluorescently labeled by primer extension with 6-arboxyfluorescein (6-FAM) 5'-labeled reporter sequence-specific primer (2 min at 95 C, 20 s at 68 C and 10 min at 72 C) and these products were digested with 5U of HpaI (New England Biolabs) for 2h at 37 C. The fragments were purified using Qiaquick PCR columns (Qiagen), analyzed on an ABI 3130xL genetic analyzer (Applied Biosystems) with peak positions identified by using a set of X-rhodamine (ROX)-labeled MapMarker1000 molecular weight standards (BioVentures). The raw capillary electrophoresis data was processed using Attagraph software (Attagene).

Chain of human Retinoic Acid Receptor beta (RARb), RARB (gene 5915) (P10826 whole entry, looked up): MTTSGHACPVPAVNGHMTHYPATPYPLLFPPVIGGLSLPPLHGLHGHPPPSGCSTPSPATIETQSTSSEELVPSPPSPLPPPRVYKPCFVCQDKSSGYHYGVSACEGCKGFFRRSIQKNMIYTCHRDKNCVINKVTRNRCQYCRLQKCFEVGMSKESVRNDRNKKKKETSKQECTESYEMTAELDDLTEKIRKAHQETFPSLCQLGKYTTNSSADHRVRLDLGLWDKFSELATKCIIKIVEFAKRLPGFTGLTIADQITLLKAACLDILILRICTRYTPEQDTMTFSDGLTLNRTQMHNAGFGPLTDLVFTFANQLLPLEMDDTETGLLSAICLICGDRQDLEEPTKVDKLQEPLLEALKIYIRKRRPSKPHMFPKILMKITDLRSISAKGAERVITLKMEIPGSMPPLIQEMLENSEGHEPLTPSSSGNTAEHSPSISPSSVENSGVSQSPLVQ

Compound | outcome | AC50
CO[Si](CCCNCCN)(OC)OC | inactive | –
CCCCCCCCCCCCCCCCCC[N+](C)(C)C | – | 15.7 µM (active)
CC=CC(=O)O | inactive | –
CC(=O)c1nccs1 | inactive | –
CCCOCCC | inactive | –
CCCCCCC1CCC(=O)O1 (stereo not drawn) | inactive | –
Cc1cc(-n2nc3ccc(Cl)cc3n2)c(O)c(C(C)(C)C)c1 | inactive | –
CCCCCCC(O)CCCCCCCCCCC(=O)OC (stereo not drawn) | inactive | –
CN1CCCC1 | inactive | –
CCC(C)(CCC(C)C)C(=O)O (stereo not drawn) | inactive | –
CCCCCC1CCCC(=O)O1 (stereo not drawn) | inactive | –
[O-][n+]1ccc(Cl)cc1 | inactive | –
Cc1ccnc(N)c1 | inactive | –
O=C(Oc1ccccc1)c1ccccc1 | inactive | –
CCC(C)=NO | inactive | –
C=C1CC[C@H]2C[C@@H]1C2(C)C | inactive | –
C/C=C(\C)C(=O)OCC/C=C\CC | inactive | –
O=C(O)c1ccccc1C(=O)O | inactive | –
